# According to PubChem BioAssay (Tox21):
# Values joined by “and” are separate entries in the source; they are usually repeats but may differ in a detail not shown here. Identical values can stand only once. Results filed as inconclusive are left out. Where a call stands in place of a potency, no number is given. Active and inactive are the calls of the source. Calls come from the whole dose curve; as a rule, active = well fitted activation curve with a large enough effect in the repeat runs; inconclusive = weak or mixed curves; inactive = flat fitted curve, though single readings scatter.
# Test: A CellTox Green Cytotoxicity Assay to monitor cytotoxicity in HEK293 cells - 24 hour (AID 1224875); note: nearly all actives have a fitted effect of over 45% in size
# Details: CellTox Green fluorescence; series mostly up to 76.8 µM
# Method in brief: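 Fluorescence intensity, read at 0, 8, 16, 24, 32 and 40 h of compound treatment, reflected dye binding to DNA of dead HEK293 cells; compounds (23 nL, DMSO) were added 5 h after plating cells with reagent.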
# Potency is the fitted concentration of half-maximal effect.
row,SMILES,Potency
1,C1CCC(NC2CCCCC2)CC1,inactive
2,O=C(O)COc1ccc(Cl)cc1Cl,inactive
3,CC(=O)[O][Hg][c]1ccccc1,863 nM (active) and 1.38 µM (active) and 1.07 µM (active)
4,C[N+](C)(C)Cc1ccccc1,inactive
5,CCC[N+]1(C)CCCC1,inactive
6,Oc1cccc2cccnc12,inactive
7,CCCC[N+]1(C)CCCC1,inactive
8,Cc1cc(-c2ccc(N)c(C)c2)ccc1N,inactive
9,OCCOc1ccccc1,inactive
10,Nc1ccc(Cl)cc1,inactive
11,COc1ccc(N)cc1,inactive
12,CCCC[n+]1ccccc1,inactive
13,O=C(O)C(Cl)(Cl)Cl,inactive
14,CCCC[n+]1cccc(C)c1,inactive
15,CCC[N+]1(C)CCCCC1,inactive
16,Nc1ccccc1,inactive
17,Nc1ccc(-c2ccc(N)cc2)cc1,inactive
18,CCCC[n+]1ccccc1C,inactive
19,CCCCCCCCCCn1cc[n+](C)c1,inactive
20,COCC(=O)N(c1c(C)cccc1C)C(C)C(=O)OC (configuration not stated),inactive
21,Oc1ccccc1-c1ccccc1,inactive
22,CCCCn1cc[n+](C)c1,inactive
23,CC(=O)O,inactive
24,O=c1nc(O)n(Cl)c(=O)n1Cl,inactive
25,CCCCCCn1cc[n+](C)c1,inactive
26,COP(=O)(OC)C(O)C(Cl)(Cl)Cl (configuration not stated),inactive
27,CCCCCCCCn1cc[n+](C)c1,inactive
